Source: PubChem BioAssay (National Center for Advancing Translational Sciences (NCATS))
Methyltransferases: Primary Screen for Target Class Profiling of Small Molecule Inhibitors of Methyltransferases; purified enzyme, MTase-Glo SAH luminescence; stronger effect = lower value; calls only at 40 µM; 25,000 tested, 3.9% active; AID 1745853, 2022; call rule not given here
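Each enzyme was reacted with SAM and its substrate, with compounds tested once at 40 uM; SAH formed was read by MTase-Glo luminescence.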
Calls only; 0 = inactive; + = active, no number; ! = repeats disagree. Many of the other results were omitted from the sample, so hits are more common in it than they were.

SMILES | Methyltransferases
CCC(C)NC(=O)c1ccc2c(=O)n(CCC(C)C)c3nn(Cc4ccccc4Cl)c(=O)n3c2c1 (centres undefined) | 0
C[C@@H](Oc1cc(-c2cnn(C3CCNCC3)c2)cnc1N)c1c(Cl)ccc(F)c1Cl | +!
COc1cc(C(O)C(CO)Oc2ccc(CCCO[C@@H]3O[C@@H](C)[C@H](O)[C@@H](O)[C@H]3O)cc2OC)ccc1O (some centres undefined) | +
COc1ccc(CN2C(=O)c3cc4ccccc4n3CC2(C)C(=O)NCc2ccccc2)cc1 (centres undefined) | 0
C[C@](N)(Cc1ccc(O)c(O)c1)C(=O)O | +
COc1cc(C(=O)NC2CCN(C)CC2)ccc1Nc1ncc2c(n1)N(C1CCCC1)CC(F)(F)C(=O)N2C | +
COc1ccc(/C=C/c2nc(NCCCN(C)C)c3ccccc3n2)cc1 | +
CCC(C)NC(=O)c1ccc2c(=O)n(C)c3nn(CC(=O)c4ccc(OC)cc4)c(=O)n3c2c1 (centres undefined) | 0
O=C(CCc1nnc2n(Cc3ccc(Cl)cc3)c(=O)c3ccccc3n12)NC1CCCCC1 | 0
CCN1CCN(C(=O)C2CCCN(Cc3ccncc3)CCC(=O)NCC2)CC1 (centres undefined) | 0
CCC(C)NC(=O)c1ccc2c(=O)n(C)c3nn(CC(=O)Nc4cc(F)ccc4F)c(=O)n3c2c1 (centres undefined) | 0
CC1(C(=O)NC2CCCCC2)Cn2c(ccc2-c2ccco2)C(=O)N1Cc1cccc(F)c1 (centres undefined) | 0
OC[C@H]1O[C@@H](n2cnc3c(NC4CCCCC4)ncnc32)[C@H](O)[C@@H]1O | 0
COc1ccc2c(c1)c(NC(C)=O)c1n2CC(C)(C(=O)NC2CCCCC2)N(CCN(C)C)C1=O (centres undefined) | 0
CC(C)CCNC(=O)c1cc2n(n1)CC(C)(C(=O)NCc1ccccc1)N(C)C2=O (centres undefined) | 0
COc1cc(C[C@@]2(O)CO[C@@H](c3ccc(O[C@@H]4O[C@H](CO)[C@@H](O)[C@H](O)[C@H]4O)c(OC)c3)[C@H]2CO)ccc1O | 0
COc1ccccc1NC(=O)CSc1nnc2n(Cc3ccc(C)cc3)c(=O)c3ccccc3n12 | 0
CC1=C(C(=O)OC2CCCCC2)C(c2ccc([N+](=O)[O-])cc2)C2=C(CC(C)(C)CC2=O)N1 (centres undefined) | +
CCCn1ncc(CN2CCCC23CCN(c2ncccn2)CC3)c1C | 0
COc1ccc(CNC(=O)c2ccc3c(=O)nc4c(-c5cccc(C)c5)n[nH]n4c3c2)cc1 | 0
COC(=O)Nc1nc2ccc(C(=O)c3cccs3)cc2[nH]1 | 0
Cn1c(=O)c2ccc(C(=O)NC3CCCC3)cc2n2c(SCC(=O)Nc3ccc(F)cc3)nnc12 | 0
CC(C)CC(NC(=O)OCc1ccccc1)C(=O)NC(CC(C)C)C(=O)NC(CCC(=O)O)C(=O)Nc1ccc2ccccc2c1 (centres undefined) | 0
COc1ccc(-c2nnc3n2CCN([S+](=O)([O-])c2c(C)noc2C)C3)cc1 | 0
CCCN(C)C(=O)CCc1ccnc(N2CCOCC2)c1 | 0
SMILES | Methyltransferases
Cc1[nH]c(/C=C2\C(=O)Nc3cc(-c4ccccc4)ccc32)c(C)c1CCC(=O)O | 0
Nc1nc(F)nc2c1ncn2[C@@H]1O[C@H](CO)[C@@H](O)[C@@H]1O | 0
Cc1ccc(N(C)C(=O)Cn2c(=O)oc3cc(S(=O)(=O)N4CC(C)CC(C)C4)ccc32)cc1 (centres undefined) | 0
CCC1c2ccc(C)n2CCN1C(=O)Nc1ccccc1C (centres undefined) | 0
Cc1ccc(NC(=O)c2sc(=S)n3c2[nH]c(=O)c2cc(Cl)ccc23)c(C)c1 | 0
C=CC(=O)Nc1cccc(Oc2nc(Nc3ccc(N4CCN(C)CC4)cc3)ncc2Cl)c1 | +
CC1(C(=O)NC2CCCCCCC2)Cn2c(cc3occc32)C(=O)N1CCCN1CCOCC1 (centres undefined) | 0
Cc1c(Cl)cccc1N1C(=O)c2cc3sccc3n2CC1(C)C(=O)NC1CCCCCCC1 (centres undefined) | 0
COc1ccc(-c2nnc3n(Cc4ccccc4)c(=O)c4ccccc4n23)c(O)c1 | 0
Cc1ccc(CN2C(=O)c3cc4sccc4n3CC2(C)C(=O)NC2CCCCC2)cc1 (centres undefined) | 0
CC[C@H](C)NC(=O)c1sc(=S)n2c1[nH]c(=O)c1cc(Cl)ccc12 | +
Cc1nn(C)cc1CN1CCC(O)(c2ccccc2)[C@H](N2CCCC2)C1 (some centres undefined) | 0
Cn1cc(C(=O)OCC2CCN(CCNS(C)(=O)=O)CC2)c2ccccc21 | 0
Cc1cc(-c2cc(OC(=O)c3ccccc3)ccc2Cl)cc2nnc(Nc3ccc(OCCN4CCCC4)cc3)nc12 | 0
COc1cccc(OC)c1-c1nc(C(=O)N[C@@H](CC(C)C)C(=O)O)cn1-c1ccnc2cc(Cl)ccc12 | 0
COc1ccc(CN2C(=O)c3cc4sccc4n3CC2(C)C(=O)NC2CCC(C)CC2)cc1OC (centres undefined) | +
